An excerpt weighted towards active compounds, which were near 10% of everything screened.
hNpr1 antagonist – antagonists of human natriuretic peptide receptor Npr1; P16066; HEK293 hNpr1 GloSensor cGMP, ANP-stimulated luminescence; Potency, µM (titrated, usually from 46.3 µM), for inactives: at the top dose activity change, negative = inhibition, usual class: inhibitors; hit rate 1.6% among 76,000; AID 1347048; calls by dose curve; note: nearly all actives have a fitted effect of over 60% in size
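HEK293 cells stably expressing human Npr1 and cGMP GloSensor pGS-40F, loaded 2 h with 2% GloSensor reagent, given compound 30 min at room temperature. Luminescence read before and 20 min after 0.1 nM hNppA.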
FLuc inh – Photinus pyralis luciferase inhibition. P08659. purified P. pyralis luciferase, luminescence, biochemical. Potency, µM (titrated, usually from 115 µM), hits mostly inhibitors. hit rate 2.5% among 76,000; note: nearly all actives have a fitted effect of over 65% in size
Target sequence (P08659 whole entry, looked up): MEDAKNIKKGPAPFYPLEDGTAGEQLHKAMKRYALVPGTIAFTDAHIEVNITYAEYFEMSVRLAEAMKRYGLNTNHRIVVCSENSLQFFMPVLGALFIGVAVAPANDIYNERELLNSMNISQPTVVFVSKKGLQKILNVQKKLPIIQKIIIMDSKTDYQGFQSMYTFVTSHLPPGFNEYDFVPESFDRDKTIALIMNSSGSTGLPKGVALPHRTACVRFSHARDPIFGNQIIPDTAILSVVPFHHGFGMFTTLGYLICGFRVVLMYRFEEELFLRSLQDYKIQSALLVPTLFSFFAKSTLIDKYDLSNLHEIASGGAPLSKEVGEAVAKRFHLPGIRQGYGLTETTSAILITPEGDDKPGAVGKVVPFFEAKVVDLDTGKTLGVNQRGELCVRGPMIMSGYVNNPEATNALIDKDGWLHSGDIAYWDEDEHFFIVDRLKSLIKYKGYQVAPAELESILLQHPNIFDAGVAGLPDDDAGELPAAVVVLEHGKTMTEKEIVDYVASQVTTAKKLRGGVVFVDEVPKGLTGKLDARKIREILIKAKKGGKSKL
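Purified 10nM P. pyralis luciferase with 10uM D-luciferin and 10uM ATP in 50mM Tris acetate pH 7.5, 10mM Mg acetate, 0.01% Tween-20, 0.05% BSA. qHTS titration; luminescence read by CCD imager.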
3T3 cytotox – cytotoxic compounds in NIH 3T3 cells. NIH 3T3 viability, CellTiter-Glo ATP luminescence, 48-72 h. Potency, µM (doses to about 96.7 µM), inactives show at the top dose activity change, negative = cytotoxicity, actives largely listed as inhibitors. hit rate 4.3% among 94,000. AID 1345082; note: nearly all actives have a fitted effect of over 55% in size
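Cells were seeded at 400 per well, treated with pin-transferred compound, and kept 48 or 72 hr at 37 °C before CellTiter-Glo addition and luminescence imaging of cellular ATP.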
GPT2 inhibitor – GPT2 alanine aminotransferase inhibition. Q8TD30. Recombinant GPT2, coupled pyruvate oxidase/HRP Amplex Red fluorescence. Potency, µM (series often up to 57.7 µM), for the others: top-dose activity change, negative = inhibition, actives largely listed as inhibitors. hit rate 0.25% among 100,000. AID 1671188; note: nearly all actives have a fitted effect of over 60% in size
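Inhibition is scored from Amplex Red fluorescence generated when pyruvate oxidase and HRP act on pyruvate released by GPT2. Reactions contain 10ng/uL enzyme, 250uM a-KG and 2mM L-alanine and run 30 min at room temperature.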
HEK293 tox – cytotoxic compounds in HEK 293 cells. Potency, µM (series often up to 115 µM), without a hit: at the top dose activity change, negative = cytotoxicity, usual class: inhibitors. HEK 293 viability, ATP luminescence (CellTiter-Glo), 48-72 h. hit rate 6.6% among 94,000; note: nearly all actives have a fitted effect of over 60% in size
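HEK 293 seeded at 250 cells/well receive compound via pintool. After 48 or 72 hr at 37 degree Celsius, 5% CO2 and 95% humidity, CellTiter-Glo is dispensed and luminescence read following 10 min at room temperature.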
Numbers without * were called inactive; i = inactive; ? = inconclusive; . = no result shown; ! = a repeat was not active; [ ] = another dose, or the depositor's remark. Unless noted, calls come from the whole dose curve; as a rule, active = well fitted curve in the direction sought with a large enough effect; inconclusive = small, poorly fitted or top-dose-only effect, or another doubt; inactive = no such curve, though single readings can be large; an effect the other way counts as inactive or inconclusive. % is set by controls: 0 for no effect and ±100 for the full control effect; potency is the fitted concentration of half-maximal effect.

SMILES	hNpr1 antagonist	FLuc inh	3T3 cytotox	GPT2 inhibitor	HEK293 tox
CCOC(=O)[C@H]1CN([S+](=O)([O-])c2cccs2)[C@]2(C)C(=O)N(CC3CC3)c3ccccc3[C@H]12	.	.	?	-47%[27.3 µM]	?
Cc1nc(-c2ccc(F)cc2)cc([C@H]2CN3CC[C@H]2C[C@@H]3CNC(=O)Nc2cccc(C#N)c2)n1	-15%	i	22µM*	-10%	?
COc1cc2c(cc1OC1CCCC1)NC(=O)C21CCN(Cc2nccs2)CC1	-4%[70.6 µM]	i	?	i	100µM*
C=C[C@H]1CN2CC[C@H]1C[C@@H]2CNC(=O)Nc1ccc(OC(F)(F)F)cc1	0%[70.6 µM]	i	?	-1%[88.5 µM]	-12%[172 µM]
CCC(CC)c1cc([C@H]2CN3CC[C@H]2C[C@@H]3CNC(=O)c2ccc(C)cc2)nc(-c2ccncc2)n1	-12%	i	?	?	45µM*
CC[C@H]1CN2CC[C@H]1C[C@@H]2CNC(=O)c1ccc(-c2ccccc2)cc1	2%[70.6 µM]	i	?	-5%[88.5 µM]	89µM*
O=C1NC2(CCCN(Cc3cccnc3)C2)COc2ccccc21 (stereo not given)	-23%[70.6 µM]	i	35µM*	3%[88.5 µM]	89µM*
NC(=O)C1=NO[C@@H]2CN(CC3CCCCC3)C[C@H]12	1%[70.6 µM]	i	?	-7%[88.5 µM]	?
CC[C@H]1CN2CC[C@H]1C[C@@H]2CNC(=S)Nc1ccc(C)cc1Br	-18%[70.6 µM]	i	45µM*	i	?
Cn1nc(-c2ccccc2)cc1[C@H]1CN2CC[C@H]1C[C@@H]2CNS(=O)(=O)Cc1ccccc1	6%	i	79µM*	i	79µM*
Cc1nc(-c2ccccc2)cc([C@H]2CN3CC[C@H]2C[C@@H]3CNS(=O)(=O)Cc2ccccc2)n1	-1%	i	79µM*	i	79µM*
Cc1[nH]c2ccc(Cl)cc2c1CCN(C)C	.	.	.	i	.
CCOC(=O)[C@H]1CN(C(=O)NC2CCCC2)[C@]2(C)C(=O)N(CC3CC3)c3ccccc3[C@H]12	.	.	?	i	32µM*
Cc1nc(-c2ccco2)cc([C@H]2CN3CC[C@H]2C[C@@H]3CNCC2CCCCC2)n1	-21%[70.6 µM]	i	89µM*	-25%[88.5 µM]	112µM*
O=C(O)COCC(=O)N1C[C@@H]2C[C@H](C1)c1ccc(-c3cc4ccccc4s3)c(=O)n1C2	3%	?	-9%	-16%	-8%
COc1cc2c(cc1OCc1ccccc1)N(C(=O)c1cccc3[nH]ccc13)CC21CCN(C)CC1	1%	i	20µM*	-2%	?
CC(=O)c1cn(C[C@H]2CC3CCN2C[C@@H]3C(=O)NC(C)C)nn1 (stereo not given in full)	0%[70.6 µM]	i	1%[174 µM]	i	i
COc1cc2c(cc1OCc1ccccc1)N(C(=O)Cc1ccc3c(c1)OCO3)CC21CCN(C)CC1	7%	i	?	1%	79µM*
COc1ccc(S(=O)(=O)NC[C@H]2C[C@@H]3CCN2C[C@@H]3CN2CCOCC2)cc1	-2%[70.6 µM]	i	-1%[174 µM]	-1%[88.5 µM]	0%[172 µM]
COc1ccc(NC(=O)OC[C@H]2C[C@@H]3CCN2C[C@@H]3c2cc(-c3ccc(N(C)C)cc3)nc(C)n2)cc1	-14%	i	16µM*	i	18µM*
N#Cc1ccccc1S(=O)(=O)N1C[C@@H]2C[C@H](C1)c1ccc(-c3ccc(Cl)cc3)c(=O)n1C2	-2%	i	?	1%	?
CCC(=O)N1[C@H]2CC[C@@H]1c1cnc(-c3ccc(F)cc3)nc1C2	?	i	-24%	i	-22%
CC(=O)OC12C(O)C(C)C3(O)C4C=C(C)C(=O)C4CC(CO)=CC3C1C2(C)C (stereo not given)	.	.	.	i	.
Cc1ccc(S(=O)(=O)NC[C@H]2C[C@@H]3CCN2C[C@@H]3CN2CCc3ccccc32)cc1	-9%[70.6 µM]	i	45µM*	?	28µM*
COc1cc2c(cc1OC1CCCC1)NC(=O)C21CCN(C(C)=O)CC1	-6%[70.6 µM]	i	?	i	-34%[172 µM]
SMILES	hNpr1 antagonist	FLuc inh	3T3 cytotox	GPT2 inhibitor	HEK293 tox
COc1cc2c(cc1OCc1ccccc1)N(C(=O)[C@@H]1CCCO1)CC21CCN(C)CC1	5%[70.6 µM]	i	?	-1%[88.5 µM]	-17%[172 µM]
COc1ccc(S(=O)(=O)NC[C@H]2C[C@@H]3CCN2C[C@@H]3CN2CCC(Cc3ccccc3)CC2)cc1	-16%	i	13µM*	4%	?
COc1cccc(-c2cnc3[nH]cc(CC(=O)N4CCN(C)CC4)c3c2)c1	-19%[70.6 µM]	20µM*	?	i	?
CCCCCCC1C(=O)O[C@H](C)[C@H](NC(=O)c2cccc(NC=O)c2O)C(=O)O[C@@H](C)[C@@H]1OC(=O)CC(C)C (stereo not given in full)	.	.	.	i	.
COc1ccc(NC(=O)NC[C@H]2C[C@@H]3CCN2C[C@@H]3c2cc(-c3ccccc3)nn2C)cc1	-6%	i	?	4%	28µM*
OC(CNc1ccccc1)Cn1c2ccc(Br)cc2c2cc(Br)ccc21 (stereo not given)	.	.	.	0%	.
Cc1nc(-c2ccc(N(C)C)cc2)cc([C@H]2CN3CC[C@H]2C[C@@H]3COC(=O)Nc2ccccc2)n1	-25%	i	4µM*	-18%	?
COc1cc2c(cc1CCc1ccccc1)N(C(=O)Cc1ccc3c(c1)OCO3)CC21CCN(C(C)=O)CC1	-17%	i	?	-4%	-24%
Cn1nccc1C(=O)N1[C@H]2CC[C@@H]1c1cnc(-c3ccc(F)cc3)nc1C2	?	i	?	i	?
CC(C)NC(=O)OC[C@H]1C[C@@H]2CCN1C[C@@H]2c1cc(-c2ccc(F)cc2)nn1C	-2%[70.6 µM]	i	?	4%[88.5 µM]	112µM*
O=C(c1ccco1)N1[C@H]2CC[C@@H]1c1cnc(-c3ccc(F)cc3)nc1C2	?	i	-26%	i	45µM*
COc1ccc(OC)c(S(=O)(=O)NC[C@H]2C[C@@H]3CCN2C[C@@H]3c2cc(-c3ccccc3OC)nn2C)c1	-3%	i	-18%	-8%	-3%
O=C1Nc2ccccc2CC12CCCN(Cc1cccnc1)C2 (stereo not given)	.	.	-28%	-4%	-32%
O=C(NCc1ccncc1)C1CNCC12CCOCC2 (stereo not given)	-1%	i	0%	-13%	i
CCOC(=O)[C@H]1CN(C(=O)Nc2ccc3c(c2)OCO3)[C@]2(C)C(=O)N(CC3CC3)c3ccccc3[C@H]12	.	.	?	i	35µM*
CCC(CC)c1cc([C@H]2CN3CC[C@H]2C[C@@H]3CNC(=O)c2ccco2)nc(-c2ccncc2)n1	-2%	i	-10%	-10%	-4%
CCOC(=O)[C@H]1CN(C(=O)c2ccc(F)cc2)[C@]2(C)C(=O)N(CCOC)c3ccccc3[C@H]12	.	.	?	-5%[27.3 µM]	-16%[57.5 µM]
CC[C@H]1CN2CC[C@H]1C[C@@H]2CNCc1ccc(OC)cc1	-4%[70.6 µM]	i	-24%[230 µM]	i	?
CCOC(=O)[C@H]1CN(C(=O)/C=C/c2ccccc2)[C@]2(C)C(=O)N(CC3CC3)c3ccccc3[C@H]12	.	.	?	-2%[27.3 µM]	28µM*
CCNC(=O)NC[C@H]1C[C@@H]2CCN1C[C@@H]2c1cc(-c2ccc3ccccc3c2)nn1C	2%[70.6 µM]	i	32µM*	i	40µM*
